The sample as a whole holds a higher share of hits than the screen did.
NS1 inh: qHTS Assay for Inhibitors of Influenza NS1 Protein Function. AID 2326, 2010. Potency, µM (top dose mostly 46.1 µM). hit rate 0.4% among 270,000; calls by dose curve; also: actives are rising curves; nearly all actives have a fitted effect of over 50% in size
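Growth recovery, yeast-based: influenza A NS1 expressed in S. cerevisiae causes slow growth, and suppressors are detected by OD600. The parent strain without NS1 is used as positive control.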
Shiga toxin inh: A qHTS for Small Molecule Inhibitors of Shiga Toxin; inhibition, % at 38.7 µM; Vero cells, Shiga toxin protein synthesis inhibition reporter; hit rate 9.2% among 290,000; in the data active = inhibition mostly above about 28%, no sharp cut-off; inactive = mostly below about 43%
LmPK inh: qHTS Assay for Inhibitors of Leishmania Mexicana Pyruvate Kinase (LmPK); Q27686; purified LmPK, Kinase-Glo ATP luminescence, 1 h; Potency, µM (top dose mostly 57.5 µM), hits mostly inhibitors; hit rate 0.37% among 290,000
Target sequence (Q27686 whole entry, looked up): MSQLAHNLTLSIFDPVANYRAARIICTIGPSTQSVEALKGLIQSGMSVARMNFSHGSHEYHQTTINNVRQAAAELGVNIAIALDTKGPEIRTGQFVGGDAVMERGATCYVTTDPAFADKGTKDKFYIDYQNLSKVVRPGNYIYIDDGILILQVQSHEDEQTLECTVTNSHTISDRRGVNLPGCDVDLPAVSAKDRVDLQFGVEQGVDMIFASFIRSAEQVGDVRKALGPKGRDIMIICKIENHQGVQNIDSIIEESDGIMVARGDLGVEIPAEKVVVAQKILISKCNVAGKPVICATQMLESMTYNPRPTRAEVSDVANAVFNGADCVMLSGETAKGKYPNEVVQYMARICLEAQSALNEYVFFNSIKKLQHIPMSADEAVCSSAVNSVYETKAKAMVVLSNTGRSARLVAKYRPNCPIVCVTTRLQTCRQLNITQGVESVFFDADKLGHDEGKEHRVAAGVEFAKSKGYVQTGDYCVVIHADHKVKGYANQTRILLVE
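ATP generated from ADP (0.1 mM) and PEP (0.5 mM) by 0.1 nM LmPK over 1 h at room temperature (pH 7.2 imidazole buffer) was detected by coupled luciferase luminescence. Values were normalized to uninhibited and no-enzyme wells.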
Tb PYK inh: qHTS of Trypanosoma Brucei Inhibitors; pyruvate kinase (Trypanosoma brucei), Q57TT1; TbPYK enzyme, Kinase-Glo Plus ATP luminescence, 45 min; Potency, µM (doses to about 76.8 µM), most hits filed as inhibitors; hit rate 0.12% among 410,000; also: nearly all actives have a fitted effect of over 50% in size
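Readout: single end-point luminescence (Kinase-Glo Plus, 10 min). Reaction conditions were TbPYK/substrate plus 130 uM ADP, 45 min at RT, pH 7.2 TEA buffer. No-enzyme wells served as controls, and data were normalized before concentration-response fitting.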
CHX counter: Cycloheximide Counterscreen for Small Molecule Inhibitors of Shiga Toxin; cell reporter, cycloheximide protein synthesis inhibition counterscreen; max response, %; hit rate 12% among 300,000; AID 2314, 2010; in the data active = max response mostly above about 13%, no sharp cut-off; inactive = mostly below about 14%; also: read at 38.3 µM for the half of the compounds with a filed dose
SARS PLP yeast: qHTS of Yeast-based Assay for SARS-CoV PLP; Potency, µM (top dose mostly 32.9 µM), most hits filed as activators; hit rate 0.19% among 330,000; S. cerevisiae expressing SARS-CoV PLpro, growth rescue; calls by dose curve; also: nearly all actives have a fitted effect of over 55% in size
Numbers stand for hits; . = inactive; ? = inconclusive; / = no result shown; + = active, no number. Unless noted, calls follow the shape of the dose curve; as a rule, active = well fitted curve in the direction sought with a large enough effect; inconclusive = small, poorly fitted or top-dose-only effect, or another doubt; inactive = no such curve, though single readings can be large; an effect the other way counts as inactive or inconclusive.

SMILES	NS1 inh	Shiga toxin inh	LmPK inh	Tb PYK inh	CHX counter	SARS PLP yeast
COC(=O)CN1C(=O)C(C)(C)Oc2ccc(C(=O)Nc3ccccc3F)cc21	.	.	.	.	.	.
CCCCc1n[nH]c(=S)n1Cc1ccccc1	.	.	.	?	.	.
CC(C)(C)C1(C)OC(=O)C(=Cc2ccc(OCC(=O)Nc3ccccc3)cc2)C(=O)O1 (configuration not stated)	.	58.8	.	.	17.6	.
COc1ccc(NC(=O)c2ccc(F)c(F)c2)c2ccccc12	.	.	.	.	.	.
CC(=O)c1ccc(S(=O)(=O)N2CCCC2)cc1	.	82	.	.	43	.
CC(/C=N/NC(=O)Cc1cccs1)=C\c1ccccc1	.	42.0	.	.	60.3	.
CNC(=O)c1ccsc1NC(=O)c1sc2ccccc2c1Cl	.	.	.	.	22	.
COc1ccc(-c2nc(SC)n(C(=O)c3ccco3)n2)cc1	.	59	.	.	33	?
COc1cc(C(=O)N2CCN(c3ccccc3)CC2)c2ccccc2n1	/	/	/	.	/	/
COc1c2c(c3c(c1OC)c(=O)c1ccccc1n3C)OCO2	/	/	/	.	/	/
Nc1cc2ccncc2c2ccccc12	.	.	.	.	.	.
COc1cc(/C=N/n2cnc3c(sc4nc(C)cc(C)c43)c2=O)ccc1O	.	.	.	.	.	.
O=C(Nc1nc2ccc(Cl)cc2s1)C1CC1	/	/	/	.	/	/
Cc1cc(/C=N\NC(=O)c2cccs2)c(C)n1-c1ccc2ncccc2c1	.	134.8	.	.	40.1	.
O=C1C(c2ccc(F)cc2)N(CCc2ccc(Cl)cc2)C(=O)CN1C1CCCCCC1 (configuration not stated)	/	/	/	.	/	/
S=C(Nc1cccc(Cl)c1)NC1CCCCC1	.	.	.	.	.	?
O=C1/C(=C/c2cccs2)NC(=S)N1C1CC1	.	+	.	.	.	.
Cc1occc1C(=O)NNC(=S)NC(=O)COc1ccc(Cl)cc1Cl	.	.	.	.	25.9	.
O=S(=O)(NCc1csc(-c2cccs2)n1)c1ccccc1	.	.	.	.	6.7	.
O=C(COC(=O)c1n[nH]c2ccccc12)Nc1ccc(S(=O)(=O)N2CCCC2)cc1	.	.	.	.	.	.
N#C/C(=C\c1ccc(OCc2ccccc2)cc1)C(=O)Nc1ccc(C(=O)O)cc1	.	46	.	.	26	.
C/C(=N\NC(=O)c1ccoc1C)c1ccc(Cl)s1	.	87	.	.	41	.
CCOC(=O)c1cnc(SCC(=O)c2ccc3c(c2)OCCO3)nc1N	.	104	.	.	28	.
COc1cc(NC(=O)C2=C(N3CCOCC3)/C(=C\c3ccc(N(C)C)cc3)CCC2)cc(OC)c1OC	.	77	.	.	46	.
CCOC(=O)c1ccc(-n2cc(C(=O)c3cccnc3)nn2)cc1	.	.	.	.	.	.
SMILES	NS1 inh	Shiga toxin inh	LmPK inh	Tb PYK inh	CHX counter	SARS PLP yeast
COCCN=C1NN=C(c2cc(C)n(CC3CCCO3)c2C)CS1 (configuration not stated)	.	.	.	.	.	.
CCCCn1c(=O)n(CC2CCC(C(=O)NCCCOC)CC2)c(=O)c2sccc21 (configuration not stated)	/	/	/	.	/	/
CCOC(=O)c1cccnc1SCC(=O)NC(C)CC (configuration not stated)	.	.	.	.	.	.
C=CCNc1nc(-c2ccc3c(c2)OCCO3)cs1	/	/	/	.	/	/
Cc1ccccc1OCC(=O)O/N=C(\N)Cc1cccs1	?	.	.	.	.	.
COc1ccc(CCNC(=O)CCCn2c(=O)c3ccccc3n(Cc3ccccc3C#N)c2=O)cc1OC	/	/	/	.	/	/
Cc1ccc(-n2c(-c3ccc(Cl)cc3Cl)n[nH]c2=S)cc1	.	.	?	?	.	.
CC1(c2cccc(Br)c2)NC(=O)N(CC(=O)Nc2ccc(S(N)(=O)=O)cc2)C1=O (configuration not stated)	.	.	.	.	.	.
C[n+]1ccccc1/C=N/O	.	.	.	.	.	.
COc1ccccc1NC(=O)C(=O)Nc1ccccn1	.	94	.	.	76	.
CCc1ccc(NC(=O)CC2C(=O)N(c3cccc(C)c3)C(=O)N2Cc2cccs2)cc1 (configuration not stated)	/	/	/	.	/	/
CC(C)c1ccc(/C=N/Nc2cc(N3CCOCC3)nc(N3CCOCC3)n2)cc1	.	.	.	.	.	.
Cc1ccc(S(=O)(=O)Nc2ncnc3ccccc23)cc1	.	.	.	.	.	.
Cc1ccc(N(CN2CCCC2=O)C(=O)c2ccc(C)c(C)c2)cc1	.	.	.	.	17	.
COC(=O)C(C)(C)ONC(=O)Nc1ccc(Br)cc1	.	.	.	.	.	.
COCCn1c(C)cc(/C=N/NC(=O)c2cc3ccccc3cc2O)c1C	/	/	/	.	/	.
CC1Cc2ccccc2N1C(=O)/C=C/c1cccc(F)c1 (configuration not stated)	/	87	.	.	45	.
Cc1ccc2c(c1)N(CC(=O)NC1CCCCCC1)C(=O)c1cccnc1O2	.	.	.	.	.	.
O=C(N/N=C/c1cccc2ccccc12)c1n[nH]c2c1CCCC2	.	.	.	.	.	.
COc1ccc(/C=N/NC(=O)C(=O)N2CCCC2)cc1	.	.	.	.	36	.
COc1ccc(/C=C/C(=O)N2CCCc3ccccc32)c(OC)c1	.	.	.	.	14.0	.
COc1ccc(CNC(=O)C(=O)NCC(c2ccco2)S(=O)(=O)c2ccc(Cl)cc2)cc1 (configuration not stated)	/	/	/	.	/	/
COc1ccc(-c2cc(C(=O)NCc3cccs3)no2)cc1	.	60	.	.	23	.
O=C(CNC(=O)c1ccccn1)N=Nc1c(O)[nH]c2ccccc12	.	47	.	.	.	.
NC(=O)c1ccccc1NCC(=O)c1ccc(Cl)cc1	.	.	.	.	.	.
SMILES	NS1 inh	Shiga toxin inh	LmPK inh	Tb PYK inh	CHX counter	SARS PLP yeast
COc1ccc(OC)c(/C=C2\N=C(c3ccccc3)OC2=O)c1	.	/	.	.	.	.
COc1ccc(Cl)cc1NC(=O)Nc1ccc(C(=O)N2CCCC2)cc1	.	55	.	.	17	.
CC(=O)N1c2ccc(S(=O)(=O)NCCC(=O)Nc3ccc(OC(F)(F)F)cc3)cc2CC1C (configuration not stated)	.	.	.	?	.	.
COc1cccc(C(=O)Cn2c(=N)n(C)c3ccccc32)c1	.	.	.	.	30.6	.
COc1ccccc1CCNC(=O)CN1C(=O)c2ccccc2S1(=O)=O	/	/	/	.	/	.
Cc1cc(-c2nnc(CCC(=O)NCc3cccc(C(F)(F)F)c3)o2)no1	.	.	.	.	21	.
Cc1cccc(SCC(=O)Nc2ccccc2[N+](=O)[O-])c1	.	.	.	.	16	.
CNc1ccc2ncc(-c3ccc(OC)c(OC)c3)n2n1	/	/	/	.	/	/
